Each structure is given as a SMILES string. Active and inactive are the calls of the source.

The target of one test is Albumin (Bos taurus) (UniProt P02769). The test is described as follows: compounds binding labelled BSA control protein – biochemical, small-molecule microarray, Alexa647 label, 635/667 nm fluorescence, artefact control for SMM control protein annotation, profiling panel (AID 1118).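 Also: score merges 667 nm emission intensity and signal-to-noise per printed compound spot.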 Conditions: BSA-A647 binding, fluorescence 635 nm, higher = more signal.
Chain of Albumin (Bos taurus) (P02769 whole entry, looked up): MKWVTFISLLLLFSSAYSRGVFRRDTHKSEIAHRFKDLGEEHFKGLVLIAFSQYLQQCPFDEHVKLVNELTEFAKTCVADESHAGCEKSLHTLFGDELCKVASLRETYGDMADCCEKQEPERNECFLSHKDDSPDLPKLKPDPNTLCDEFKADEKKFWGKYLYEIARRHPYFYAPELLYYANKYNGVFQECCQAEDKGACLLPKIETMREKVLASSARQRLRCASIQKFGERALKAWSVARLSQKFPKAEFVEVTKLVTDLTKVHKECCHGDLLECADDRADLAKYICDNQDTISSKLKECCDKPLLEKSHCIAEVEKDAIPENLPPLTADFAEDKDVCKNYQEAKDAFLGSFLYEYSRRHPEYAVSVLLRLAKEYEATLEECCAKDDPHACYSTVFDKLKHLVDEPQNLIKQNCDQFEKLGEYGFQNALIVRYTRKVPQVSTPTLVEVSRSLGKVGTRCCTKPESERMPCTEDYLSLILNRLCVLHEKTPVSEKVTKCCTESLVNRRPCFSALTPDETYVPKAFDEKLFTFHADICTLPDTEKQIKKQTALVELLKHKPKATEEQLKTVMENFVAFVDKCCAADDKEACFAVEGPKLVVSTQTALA
Test [1] can be described thus: probe aXIP binding to arrayed compounds – biochemical, NeuroSMM set, 635/667 nm fluorescence, primary screen (AID 1119).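 Also: probe is the protein aXip251-270 applied at 1 µg/mL to compound-printed slides; binding of probe to printed compounds measured as 667 nm fluorescence plus signal to noise.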 Conditions: small-molecule microarray, higher = more signal, called active from +8 up or from −8 down.
Test [2] can be described thus: probe aNOTCH3 binding on compound microarray – biochemical, small-molecule microarray, 635/667 nm fluorescence, primary screen (AID 1120).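 Also: probe is a biotin-tagged antibody raised against NOTCH3 rather than NOTCH3 protein; score merges spot fluorescence near 667 nm with spot signal to noise.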 Conditions: higher = more signal.
Test [3] can be described thus: probe aNOTCH2 binding on compound microarray – biochemical, small-molecule microarray, 635/667 nm fluorescence, primary screen (AID 1121).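 Also: score merges feature fluorescence read at 667 nm with its signal to noise.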 The note with it: higher = more signal.
Test [4] concerns the target Carbonic anhydrase 2 (Homo sapiens) (UniProt P00918). The test is described as follows: compounds binding carbonic anhydrase 2 – biochemical, small-molecule microarray, Alexa647-labelled CAII, profiling panel (AID 1122). The note with it: CAII-A647 binding fluorescence, higher = more signal.
A short description of test [5]: COS7 lysate on small-molecule microarray, probe aHis, 635 nm (AID 1123).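 Also: z-score combines 667nm fluorescence intensity with signal-to-noise per printed compound spot.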 The note with it: COS7 cell lysate, fluorescence, higher = more signal.
The nature of test [6]: probe aLAP1 signal on lysate-treated microarray – cell lysate, small-molecule microarray, COS7 lysate, primary screen (AID 1124).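 Also: lysate comes from COS7 cells expressing LAP1 and is applied at 0.3 µg/mL; score merges spot fluorescence near 667 nm with signal-to-noise over triplicate slides.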 Conditions: probe aLAP1, fluorescence, higher = more signal.
The next test relates to Sam68 (KHDRBS1). The test is described as follows: compounds binding KHDRBS1 protein – biochemical, small-molecule microarray, 635 nm fluorescence, primary screen (AID 1125).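 Also: score merges 667 nm channel intensity with signal to noise over triplicate slides.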 The note with it: higher = more signal.
The test system of test [7] is Chordin-like protein 2 (CHRDL2). Description: compounds binding chordin-like 2 – biochemical, small-molecule microarray, 635 nm fluorescence, primary screen (AID 1126).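 Also: printed compound slides probed with Chrdl2 protein at 4 µg/mL for 1 h at 4 C; score merges 667 nm emission intensity with signal to noise over three replicate slides.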 Conditions: fluorescence 635 nm, higher = more signal.
In test [8] the target is Concanavalin-A (Canavalia ensiformis) (UniProt P02866). Description: compounds binding concanavalin A lectin – biochemical, small-molecule microarray, Alexa647 label, 635 nm, artefact control for SMM control protein annotation, primary screen (AID 1127).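 Also: z combines 667 nm emission intensity with signal-to-noise across three replicate slides.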 Conditions: ConA-A647 binding fluorescence, higher = more signal.
Chain of Concanavalin-A (Canavalia ensiformis) (P02866 whole entry, looked up): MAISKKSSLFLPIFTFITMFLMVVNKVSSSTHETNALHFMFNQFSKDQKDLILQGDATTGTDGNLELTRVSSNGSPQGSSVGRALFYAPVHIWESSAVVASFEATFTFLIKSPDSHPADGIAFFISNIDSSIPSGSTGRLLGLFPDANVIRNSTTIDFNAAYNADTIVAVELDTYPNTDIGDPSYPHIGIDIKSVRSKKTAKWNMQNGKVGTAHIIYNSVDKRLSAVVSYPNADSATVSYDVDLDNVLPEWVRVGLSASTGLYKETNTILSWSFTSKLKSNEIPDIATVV
Test [9] is described as follows: compounds binding Alexa647 anti-His antibody – biochemical, small-molecule microarray, 635 nm fluorescence, artefact control for SMM control protein annotation, primary screen (AID 1128).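 Also: score merges feature fluorescence with signal-to-noise for each printed compound spot.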 The note with it: higher = more signal.
Test [10] deals with Human papillomavirus type 1a E7 protein (residues 1-88). The test is described as follows: HPV1a E7 small-molecule binders, primary screen, biochemical, small-molecule microarray, residues 1-88, 635 nm (AID 1129). The note with it: small-molecule microarray binding, fluorescence 635 nm; higher = more signal.
Test [11] concerns the target Focal adhesion kinase 1 (Homo sapiens) (UniProt Q05397). The test is described as follows: PTK2 protein binding on printed compound slides – biochemical, small-molecule microarray, 635/667 nm fluorescence, BSA, DTT, primary screen (AID 1130).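 Also: composite of spot emission at 667 nm and signal to noise over triplicate slides.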 Conditions: 635 nm fluorescence, higher = more signal.
For test [12], the system named is Fibrinogen (Alexa647-labelled). Description: Alexa647-fibrinogen binding to printed small molecules – biochemical, small-molecule microarray, 635/667 nm fluorescence, artefact control for SMM control-protein annotation, profiling panel (AID 1131).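 Also: z-score merges 667 nm fluorescence with per-spot signal-to-noise over triplicate slides.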 Conditions: fibrinogen-A647 binding fluorescence, higher = more signal.
Test [13] concerns the target Follistatin (Homo sapiens) (UniProt P19883). The test is described as follows: FST protein binding to printed compounds – biochemical, small-molecule microarray, 635/667 nm fluorescence, primary screen (AID 1132). Conditions: 635 nm fluorescence, higher = more signal.
In test [14] the target is Fibroblast growth factor 2 (Homo sapiens) (UniProt P09038). The test is described as follows: basic fibroblast growth factor binding to printed compounds – biochemical, small-molecule microarray, 635/667 nm fluorescence, primary screen (AID 1133). The note with it: FGF2, fluorescence 635/667, higher = more signal.
Chain of Fibroblast growth factor 2 (Homo sapiens) (P09038 whole entry, looked up): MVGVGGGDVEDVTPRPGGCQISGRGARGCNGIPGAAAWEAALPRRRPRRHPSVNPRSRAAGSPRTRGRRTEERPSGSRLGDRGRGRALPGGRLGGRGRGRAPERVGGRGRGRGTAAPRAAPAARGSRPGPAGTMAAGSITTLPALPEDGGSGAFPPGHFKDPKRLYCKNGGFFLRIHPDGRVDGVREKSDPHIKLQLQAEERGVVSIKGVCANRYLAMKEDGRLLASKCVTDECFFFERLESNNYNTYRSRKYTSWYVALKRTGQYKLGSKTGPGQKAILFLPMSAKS
Test [15] in a line: JC-1 mitochondrial potential readout, lung cancer cells – cell-based, A549, JC-1 fluorescence, basal, 24 h, 100 nL, profiling panel (AID 1138).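 Also: A549 lung adenocarcinoma cells under basal conditions with no added stimulus; test concentration not given here.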 The note with it: higher = more signal.
A further test deals with Lefty1. The test is described as follows: Lefty1 protein binding to printed compounds – biochemical, small-molecule microarray, 635/667 nm fluorescence, primary screen (AID 1139). The note with it: fluorescence 635/667, higher = more signal.
Test [16] concerns wheat germ agglutinin (Triticum aestivum), Alexa647-labelled. Description: Alexa647-WGA lectin binding to printed small molecules – biochemical, small-molecule microarray, 635/667 nm fluorescence, artefact control for SMM control-protein annotation, profiling panel (AID 1140).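 Also: score merges 667 nm feature emission with signal to noise over triplicate slides.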 Conditions: WGA-A647 binding, 635 nm fluorescence, higher = more signal.
Test [17] concerns the target Luciferin 4-monooxygenase (Photinus pyralis) (UniProt P08659). The test is described as follows: inhibition of purified Photinus pyralis luciferase – biochemical, luminescence, purified enzyme, 2006 set, primary screen (AID 1141).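 Also: cell-free assay with purified firefly luciferase at 100 ng per well in PBS; test concentration not given here.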 Conditions: purified firefly luciferase, SteadyGlo luminescence, 30 min; higher = more signal, called active from +8 up or from −8 down.

Chain of Follistatin (Homo sapiens) (P19883 whole entry, looked up): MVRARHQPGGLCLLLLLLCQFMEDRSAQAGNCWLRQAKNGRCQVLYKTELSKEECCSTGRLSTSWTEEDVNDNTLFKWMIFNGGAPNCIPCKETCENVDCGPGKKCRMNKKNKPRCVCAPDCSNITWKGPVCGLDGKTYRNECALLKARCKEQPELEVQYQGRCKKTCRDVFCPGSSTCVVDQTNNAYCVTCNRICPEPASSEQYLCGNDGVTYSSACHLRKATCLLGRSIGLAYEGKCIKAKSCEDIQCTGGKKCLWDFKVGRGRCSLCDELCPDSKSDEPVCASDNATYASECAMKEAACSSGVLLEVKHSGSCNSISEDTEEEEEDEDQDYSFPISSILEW
Chain of Focal adhesion kinase 1 (Homo sapiens) (Q05397 whole entry, looked up): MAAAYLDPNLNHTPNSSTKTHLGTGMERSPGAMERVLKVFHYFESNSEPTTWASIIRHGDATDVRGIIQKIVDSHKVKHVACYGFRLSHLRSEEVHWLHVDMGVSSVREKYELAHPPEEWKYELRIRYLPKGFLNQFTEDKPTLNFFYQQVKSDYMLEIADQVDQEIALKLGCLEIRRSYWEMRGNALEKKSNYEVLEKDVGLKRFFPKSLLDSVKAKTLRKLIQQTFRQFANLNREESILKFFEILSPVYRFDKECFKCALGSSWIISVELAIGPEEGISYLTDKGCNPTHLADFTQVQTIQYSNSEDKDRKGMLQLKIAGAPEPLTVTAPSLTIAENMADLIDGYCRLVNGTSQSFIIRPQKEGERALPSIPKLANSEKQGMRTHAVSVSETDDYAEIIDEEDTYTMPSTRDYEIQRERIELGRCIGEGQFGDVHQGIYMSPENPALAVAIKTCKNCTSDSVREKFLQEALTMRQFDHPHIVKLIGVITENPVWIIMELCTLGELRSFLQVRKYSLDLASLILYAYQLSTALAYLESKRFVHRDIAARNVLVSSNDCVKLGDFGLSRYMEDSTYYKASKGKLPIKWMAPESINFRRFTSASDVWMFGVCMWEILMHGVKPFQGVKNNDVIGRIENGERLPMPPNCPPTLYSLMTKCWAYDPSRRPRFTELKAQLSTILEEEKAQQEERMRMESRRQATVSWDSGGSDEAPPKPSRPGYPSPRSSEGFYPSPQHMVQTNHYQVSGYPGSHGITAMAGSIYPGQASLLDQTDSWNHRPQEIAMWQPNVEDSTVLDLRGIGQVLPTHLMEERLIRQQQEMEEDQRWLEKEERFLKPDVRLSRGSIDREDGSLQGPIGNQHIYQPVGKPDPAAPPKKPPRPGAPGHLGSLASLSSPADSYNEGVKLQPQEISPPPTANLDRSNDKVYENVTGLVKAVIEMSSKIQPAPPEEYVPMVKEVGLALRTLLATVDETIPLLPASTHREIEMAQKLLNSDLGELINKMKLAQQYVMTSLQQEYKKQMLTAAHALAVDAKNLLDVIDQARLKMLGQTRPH
Chain of Luciferin 4-monooxygenase (Photinus pyralis) (P08659 whole entry, looked up): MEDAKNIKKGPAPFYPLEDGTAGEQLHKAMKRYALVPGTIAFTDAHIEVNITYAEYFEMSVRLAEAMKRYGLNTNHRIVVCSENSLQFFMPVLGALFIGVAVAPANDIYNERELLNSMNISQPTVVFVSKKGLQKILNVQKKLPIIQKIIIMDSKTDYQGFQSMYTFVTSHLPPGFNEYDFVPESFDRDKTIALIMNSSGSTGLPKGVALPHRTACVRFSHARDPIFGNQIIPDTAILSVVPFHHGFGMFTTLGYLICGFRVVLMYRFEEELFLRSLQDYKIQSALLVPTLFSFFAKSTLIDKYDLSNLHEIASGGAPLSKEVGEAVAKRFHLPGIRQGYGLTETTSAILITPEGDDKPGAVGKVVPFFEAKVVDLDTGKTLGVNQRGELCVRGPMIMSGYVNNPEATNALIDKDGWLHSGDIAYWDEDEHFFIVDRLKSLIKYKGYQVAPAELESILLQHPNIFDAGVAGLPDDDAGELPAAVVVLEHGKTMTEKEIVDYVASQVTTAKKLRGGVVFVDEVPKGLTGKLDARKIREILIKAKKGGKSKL

For the compound `COc1cc(C(O)C2C=CC3C(=O)N(Cc4ccccc4)C(=O)C3N2n2cnnc2)cc(OC)c1OC` (stereo not given), the composite z-score in the test with Albumin (Bos taurus) amounted to 0.578; in test [2] it was 0.401; in test [3], 0.202; in [4] it was 0.686; in test [5] it was 1.1; in test [6] it was 1.01. Besides, the composite z-score with Sam68 (KHDRBS1) was 0.462; in [7], -0.141; in test [8] it was 0.458; in test [9] it was 0.941; in [10], 0.869; in [11] it was 0.498. The composite z-score is 0.912 in test [12]; 0.448 in test [13]; 0.405 in test [14]; -0.493 in the test on Lefty1; 1.15 in test [16]. In addition, the composite Z-score in [1] was -0.0603 (inactive). Also, the values for the z-score in [15] and in [17] were -0.417 and -2.17 (inactive), respectively.
`O=C1[C@@H]2[C@@H](CC(COc3ccccc3)=C3[C@@H](CCc4ccccc4)OB(O)C[C@@H]32)C(=O)N1Cc1ccccc1`: the composite z-score with Albumin (Bos taurus) is -0.0421; in test [2], 0.0242; in [3], -0.13; in [4], 0.413; in test [5] it was 0.782; in test [6], 0.111. Also, the composite z-score was -0.258 with Sam68 (KHDRBS1); 0.139 in test [7]; 0.0019 in test [8]; -0.147 in [9]; 0.871 in test [10]; 0.034 in test [11]. In addition, the composite z-score in test [12] is 0.0907; in test [13] it was 0.445; in [14] it was 0.161; in the test with Lefty1, 0.212; in test [16], 0.344. For the same compound, the composite Z-score in test [1] is 0.196 (inactive). In addition, the z-score in test [15] is 1.83; in [17] it was -1.06 (inactive).
On to `C=CCC(OC(C)=O)[C@@H]1[C@@H](N(Cc2cccc3ccccc23)C(=O)Cc2ccc(F)cc2)c2cc(OCCCO)ccc2N1C(=O)c1ccc(-c2ccccc2)cc1` (stereo not given in full), for which the composite z-score with Albumin (Bos taurus) is 0.621; in test [2] it was 0.0847; in test [3], 0.054; in test [4] it was -0.119; in [5], 0.644; in test [6], 0.505. The composite z-score in the test with Sam68 (KHDRBS1) was -0.738; in test [7], -0.335; in test [8] it was -1.6; in test [9], -0.517; in [10], -0.0075; in [11], 0.365. Further, the composite z-score in test [12] was 0.674; in test [13], -0.0679; in test [14], 0.292; in the test with Lefty1, -0.62; in test [16] it was 0.507. In addition, the composite Z-score in test [1] is -0.248 (inactive). The z-score in test [15] was 0.577; in [17], -0.403 (inactive).
As to `C=CCN1C(=O)[C@]2(O[C@H](CCO)[C@@H]([Si](C)(C)c3ccc(OC)cc3)[C@@H]2C)c2cc(N3C(=O)COc4ccccc43)ccc21`, the composite z-score in the test with Albumin (Bos taurus) is 0.427; in test [2] it was 0.0039; in [3], -0.175; in test [4], 0.418; in test [5], 0.751; in test [6] it was 0.78. For the same compound, the composite z-score with Sam68 (KHDRBS1) was 0.804; in test [7] it was -0.153; in [8] it was 0.919; in test [9] it was 1.3; in [10], 0.853; in test [11], 0.179. The composite z-score turned out to be 0.55 in test [12]; 0.618 in test [13]; 0.405 in test [14]; 0.465 in the test with Lefty1; 0.441 in test [16]. Also, in test [1], the composite Z-score is 0.0421 (inactive). The results for the z-score in test [15] and in test [17] were -1.46 and -0.401 (inactive), respectively.
Consider `C=C(CCCC)C(=O)CC[C@H](OC(C)=O)c1ccc(OCCO)cc1`, for which the composite z-score with Albumin (Bos taurus) is 0.551; in test [2] it was -0.292; in test [3], -0.181; in test [4], -0.43; in test [5] it was -0.543; in [6] it was -0.52. In addition, the composite z-score in the test with Sam68 (KHDRBS1) was -0.578; in test [7], -0.858; in [8], 0.924; in test [9] it was 1.45; in [10], -0.957; in [11] it was 0.0145. The composite z-score in test [12] was 0.431; in [13], -0.243; in test [14], -0.271; with Lefty1, 0.108; in test [16], 0.359. Moreover, the composite Z-score in test [1] was 0.517 (inactive). The z-score was 0.208 in test [15] and -0.66 (inactive) in [17].
In the case of `C[C@]1(C(=O)NCCN2CCOCC2)c2ccccc2C(=O)N(Cc2cc(F)cc(C(F)(F)F)c2)[C@H]1c1ccc(CO)cc1`, the composite z-score in the test with Albumin (Bos taurus) is 0.0744; in test [2], -0.159; in test [3], -0.0928; in test [4] it was 0.773; in test [5] it was 2.18; in [6] it was 0.535. Besides, the composite z-score in the test with Sam68 (KHDRBS1) is 0.692; in test [7] it was -0.841; in test [8], 0.828; in test [9] it was 3.12; in [10], 0.917; in [11], 0.746. The composite z-score is 0.91 in test [12]; 0.89 in test [13]; -0.0787 in test [14]; 0.443 in the test on Lefty1; 0.294 in test [16]. In test [1], the composite Z-score was 0.0652 (inactive). Also, the z-score in test [15] is 0.815; in test [17], 1.05 (inactive).

Source of the values: PubChem BioAssay.
